Source: PubChem (National Center for Advancing Translational Sciences (NCATS))
KB-3-1 tox = KB-3-1 parental cell cytotoxicity. KB-3-1 viability, CellTiter-Glo ATP luminescence, 72 h. Potency, µM (top dose mostly 46.1 µM), hits mostly cytotoxic. actives 1.4% (n = 400,000). AID 1347075; also: nearly all actives have a fitted effect of over 60% in size
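Parental KB-3-1 adenocarcinoma cells in phenol-red-free DMEM with 10% FBS were pin-treated with compounds at several concentrations, incubated 72 h at 37 °C, and viability read by CellTiter-Glo luminescence; concentration-effect curves were fitted after normalization.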
DT40 TDP1 CPT = growth inhibition of DT40 Tdp1-/-;hTDP1 cells with camptothecin (screen for TDP1 inhibitors). chicken DT40 Tdp1-/-;hTDP1 cells + 20 nM CPT, ATP luminescence, 48 h. Potency, µM (series often up to 46.2 µM), inactives show at the top dose activity change, negative = growth inhibition, actives largely listed as inhibitors. actives 12% (n = 420,000); also: nearly all actives have a fitted effect of over 55% in size
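Chicken DT40 Tdp1-/- cells complemented with human TDP1, 400 cells/well, exposed to compounds plus 20 nM camptothecin for at least 48 h at 37 C; viability read as ATP content by CellTiter-Glo luminescence.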
HT1080NT lethal = kills 2HG-producing HT-1080-NT fibrosarcoma cells; HT-1080-NT fibrosarcoma viability, CellTiter-Glo ATP luminescence, 48 h; AID 686970; Potency, µM (highest dose often 46.1 µM), for the others: top-dose activity, negative = less viability, most hits filed as cytotoxic; actives 1.6% (n = 360,000);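 also: NT is the 2HG producing partner of a matched IDH1 knockdown line; 0% = DMSO-treated cells and -100% = media-only wells without cells; nearly all actives have a fitted effect of over 55% in size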
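Toxicity toward the 2HG-producing NT line was scored as %Activity, normalised to DMSO and no-cell wells, from CellTiter-Glo luminescence after 48 hours' treatment.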
KB-V1 cytotox = KB-V1 MDR subline cytotoxicity; KB-V1 MDR cells viability, CellTiter-Glo, 72 h; Potency, µM (highest dose often 46.1 µM), actives largely listed as cytotoxic; actives 3.4% (n = 400,000); also: nearly all actives have a fitted effect of over 60% in size
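KB-V1 cells (P-gp-expressing MDR subline of KB-3-1) in phenol-red-free DMEM with 10% FBS were exposed to library compounds over a concentration series for 72 h at 37 degrees C. Viability read by CellTiter-Glo luminescence; concentration-effect curves fitted after normalization.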
HT1080 IDH1KD tx = kills HT-1080 cells with IDH1 knockdown. HT-1080 IDH1 knockdown viability, ATP luminescence, 48 h. Potency, µM (series often up to 46.1 µM), for the others: at the top dose activity, negative = toxicity, usual class: cytotoxic. actives 2% (n = 360,000);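 also: 0% = DMSO wells and -100% = cell-free medium wells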
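% activity derives from luminescence (CellTiter-Glo), normalised to DMSO and no-cell wells. HT-1080-IDH1KD cells, 750/well, had 48 h compound exposure at 37 °C.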
TDP1 cell noCPT = qHTS for Inhibitors of human tyrosyl-DNA phosphodiesterase 1 (TDP1): qHTS in cells in absence of CPT | DT40 Tdp1-/- hTDP1 cells, no CPT, ATP luminescence, 48 h | Potency, µM (titrated, usually from 46.2 µM), without a hit: at the highest dose activity change, negative = growth inhibition, hits mostly inhibitors | actives 15% (n = 420,000); also: nearly all actives have a fitted effect of over 55% in size
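Stably hTDP1-transfected Tdp1-null chicken DT40 cells were treated with library compounds minus camptothecin and grown for at least 48 hr at 37 °C, after which cellular ATP was quantified by luminescence.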
An asterisk follows results filed as active; i = inactive; ? = inconclusive; . = no result given; [ ] = another dose, or the depositor's remark. Hits are enriched below; roughly 19% of the tested compounds scored in any of these assays. Calls follow the shape of the dose curve; as a rule, active = well fitted curve in the direction sought with a large enough effect; inconclusive = small, poorly fitted or top-dose-only effect, or another doubt; inactive = no such curve, though single readings can be large; an effect the other way counts as inactive or inconclusive. Unless noted, % is scaled to controls: 0 for no effect and ±100 for the full control effect; potency is read from the fitted curve at half-maximal effect.

SMILES	KB-3-1 tox	DT40 TDP1 CPT	HT1080NT lethal	KB-V1 cytotox	HT1080 IDH1KD tx	TDP1 cell noCPT
NC(=O)CC(NC(=O)c1ccccc1)c1ccc(N2CCC(N3CCCC3)CC2)c([N+](=O)[O-])c1 (stereo not drawn)	i	-18%	9%	i	20%	0%
COc1ccc(CCNC(=O)c2nc(SCc3ccccc3F)ncc2Cl)cc1OC	.	18µM*	.	.	.	23µM*
CN1C[C@@H]2[C@@H]3C(=O)N(Cc4ccccc4)C(=O)[C@@H]3[C@](Cc3ccccc3)(C1=O)N2C(=O)c1ccc(C(C)(C)C)cc1	?	16µM*	?	?	-26%	16µM*
CCOC(=O)C1=CN(Cc2cccc(-c3ccc(Cl)nc3)c2)S(=O)(=O)N(C)C1C (stereo not drawn)	i	23µM*	-4%	?	-5%	21µM*
Cc1ccc2c(C)c(C(=O)N3CCCCC3CO)oc2c1C (stereo not drawn)	i	18µM*	-13%	i	-2%	13µM*
COC(=O)c1ccc(/C=N/N2CCN(Cc3ccc(C)cc3C)CC2)cc1	i	?	5%	18µM*	2%	?
Nc1c(N(Cc2ccccc2)C(=O)COc2ccc([N+](=O)[O-])cc2)c(=O)[nH]c(=O)n1Cc1ccccc1	?	5.8µM*	?	i	?	?
CCOC(=O)c1scc(-c2ccccc2)c1S(=O)(=O)Nc1cc(Cl)c(OC)cc1OC	i	?	.	i	.	15µM*
CCOc1ccccc1C(=O)NC(C(=O)OCn1nnc2ccccc2c1=O)C(C)C (stereo not drawn)	i	?	15%	i	8%	26µM*
CN(C)C(CNC(=O)c1cc(S(=O)(=O)N(C)c2ccccc2)ccc1Cl)c1ccccc1 (stereo not drawn)	?	5.8µM*	-3%	i	-8%	6.5µM*
CCOC(=O)c1ccc(NC(=O)c2cccc3c(=O)c4c([nH]c23)CCCC4)cc1	i	?	.	i	.	-29%
COc1cc(CN(C2CCCCC2)S(=O)(=O)c2ccc(S(=O)(=O)N(C)C3CCCCC3)cc2)cc(OC)c1OC	i	?	10%	i	12%	?
COc1ccc([N+](=O)[O-])cc1NC(=O)C(C)N1CCCC1 (stereo not drawn)	i	14%	-11%	i	8%	-14%
C[C@@H]1CN(S(=O)(=O)C(C)(C)C)[C@H](CCO)/C1=C\c1ccccc1	i	-11%	0%	i	3%	-27%
Cc1ccccc1NC(=O)c1sc2nc3c(c(-c4ccco4)c2c1N)CCCC3	i	16µM*	-14%	i	-3%	?
N#Cc1c(NC(=O)Cn2c(=O)oc3ccccc32)oc(-c2ccccc2)c1-c1ccccc1	i	9.2µM*	-29%	i	?	8.2µM*
CC(C)C[C@H](NC(=O)c1[nH]cnc1C(=O)N[C@@H](Cc1ccccc1)C(=O)OC(C)(C)C)C(=O)OC(C)(C)C	?	16µM*	?	i	?	?
Cc1ccc(S(=O)(=O)c2nc(-c3ccccc3)oc2N2CCCCCC2)cc1	i	23µM*	.	i	.	21µM*
COc1ccc(-c2cn[nH]c2-c2ccc(O)cc2O)cc1OC	i	-2%	-11%	i	-1%	?
CN(Cc1ccccc1F)C(=O)c1ccc(NC(=O)CC2SC(N3CCCCC3)=NC2=O)cc1 (stereo not drawn)	i	?	-1%	i	-3%	-16%
COc1ccc(CCC(=O)NC2CC(=O)N(c3ccc(F)cc3)C2)cc1 (stereo not drawn)	.	2%	.	.	.	-6%
COc1cc(F)ccc1S(=O)(=O)N1CCN(C23CC4CC(CC(C4)C2)C3)CC1	?	1%	-1%	i	-10%	-15%
CCOC(=O)CNC(=O)c1cc2c(=O)[nH]c3ccc(C)cc3c2s1	i	35%	7%	i	16%	10%
CCOc1ccccc1NC(=O)Cn1c(=O)oc2cc(S(=O)(=O)NCc3ccccc3)ccc21	i	13µM*	.	i	.	?
Cc1nc2sccn2c1CN1CCOc2ccc(CN3CCN(c4ccc(F)cc4)CC3)cc2C1	.	2.9µM*	.	.	.	2.6µM*
SMILES	KB-3-1 tox	DT40 TDP1 CPT	HT1080NT lethal	KB-V1 cytotox	HT1080 IDH1KD tx	TDP1 cell noCPT
CN(C)S(=O)(=O)c1cccc(NC(=O)COc2cccc3ccccc23)c1	i	-26%	-1%	i	0%	-15%
COC(=O)c1cc(-c2ccc(Br)cc2)c2c(=O)n(C)c(=O)n(C)c2n1	i	-36%	18%	i	19%	-56%
O=c1cc(CSc2nnc(-c3cccs3)n2Cc2ccccc2)nc2sc3ccccc3n12	i	5.8µM*	-19%	?	26µM*	3.7µM*
Cc1nc2c(C#N)c(-c3ccc(Cl)cc3)ccn2n1	?	-30%	4%	?	7%	12%
CC(C)Oc1ccc(C(=O)NCC(c2ccc(N(C)C)cc2)N2CCc3ccccc32)cc1 (stereo not drawn)	i	9.2µM*	.	i	.	21µM*
CN(C)c1ccc(NC(=O)CSc2n[nH]c(-c3ccncc3)n2)cc1	i	8%	9%	i	4%	-17%
COc1ccc(OC)c(CCNC(=O)CCn2nc(C)c3c(C)n(-c4ccccc4)nc3c2=O)c1	i	-1%	-1%	i	5%	-5%
CCCCNC(=O)C1c2ccccc2OCC(=O)N1CCOC (stereo not drawn)	i	-6%	29%	i	2%	-4%
CCC(=O)Nc1cc(C(=O)OCC(=O)c2ccccc2)ccc1C	i	4%	-2%	i	-1%	-7%
CCN1CCN(c2nc3c(C)cccn3c(=O)c2/C=C(\C#N)C(=O)NCCOC)CC1	?	7%	4%	i	-1%	18%
O=C(/C=C/c1ccc(Cl)cc1)N1CCN(Cc2ccccc2)CC1	i	-14%	-4%	i	-2%	?
O=C1CCN(Cc2cccc(C(F)(F)F)c2)CCN1Cc1ccccn1	.	4%[9.04 µM]	.	.	.	-8%
O=C(Cn1c(=O)c(=O)n(Cc2ccccc2)c2ccc(Cl)cc21)Nc1ccc(F)cc1F	?	?	-10%	i	?	?
CC(C)CNc1nc(N)c([N+](=O)[O-])c(N2CCCCCC2)n1	18µM*	?	?	9.2µM*	?	16µM*
O=C(Cc1c(F)cccc1Cl)Nc1cc(S(=O)(=O)N2CCCCC2)ccc1N1CCOCC1	?	?	-12%	i	-3%	16µM*
O=C(CCC(=O)N1CCN(S(=O)(=O)c2ccccc2)CC1)c1ccc(Br)cc1	.	?	0%	.	1%	?
CC1(C(=O)Nc2ccc3c(c2)OCO3)CCN1C(=O)CCc1cccs1 (stereo not drawn)	i	-17%	8%	i	8%	-28%
